{"source": "PubChem BioAssay (NCI)", "note": "About 83,000 compounds went through this panel and 20% of them were active in at least one assay; those are over-represented in the sample as a whole.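 Growth was measured after 48 h exposure to one concentration of compound in 96-well plates. Values under 10 count as active.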 Unmarked numbers belong to inactive results. Calls of active or inactive are those of the source.", "data": [{"system": "SK-MEL-5 melanoma", "experiment": "NCI-60 one-dose screen, 48 h (100 = growth as untreated, 0 = no growth, -100 = all killed)", "conditions": "10 µM unless noted", "protocol": "Growth inhibition of the SK-MEL-5 human tumor cell line is measured as a screen for anti-cancer activity. Cells are grown in 96 well plates and exposed to the test compound for 48 hours. Compounds are tested at a single concentration, which is 10^-5 M for most compounds. The reported endpoint is percent growth (GI% or GIPRCNT), where numbers from 0 - 100% represent growth inhibition, and numbers from -100% - 0 represent cell death. For example, a value of 40 represents 60% growth inhibition. A value of 0 means no net growth occurred over the course of the experiment. A value of -40 indicates 40% of cells at the beginning of the experiment died by the end of the experiment. A value of -100 means all cells are dead at the end of the experiment.\nNCI-60 Human Tumor Cell Lines Screen was performed using the standard one-dose NCI protocol, which is described in more detail at https://dtp.cancer.gov/discovery_development/nci-60/default.htm.\nCompounds with GIPRCNT values below 10 were considered active. Activity score was based on GIPRCNT using the following formula: […]\nScore is 0 for GIPRCNT values of 100 or above, 50 for GIPRCNT values of 0, and 100 for GIPRCNT values of -100.", "values": [{"smiles": "CC(c1ccccc1)C(C(=O)c1ccccc1)c1ccccc1", "note": "(stereo not given)", "growth": "98.5%"}, {"smiles": "N#CC1=C(N)Oc2c(cnn2-c2ccc([N+](=O)[O-])cc2[N+](=O)[O-])C1c1ccccc1", "note": "(stereo not given)", "growth": "97.1%"}, {"smiles": "CC1(C)CC(=O)C2=C(C1)N(c1ccc(F)cc1F)C(N)=C(C#N)C2c1cc(Br)ccc1F", "note": "(stereo not given)", "growth": "93%"}, {"smiles": "Cc1ccc(CNc2c3ccccc3nc3cc(NC(=O)CCN4CCCC4)ccc23)cc1", "growth": "42.3%"}, {"smiles": "NC1[C@H](c2c[nH]c3ccccc23)c2c([nH]c3ccccc23)[C@H]1c1c[nH]c2ccccc12", "note": "(stereo not given in full)", "growth": "85.2%"}, {"smiles": "COc1cc2nc(-c3ccc(Cl)cc3)cc(OCCCN3CCC(O)CC3)c2cc1OC", "growth": "-30% (active)"}, {"smiles": "COc1ccc(/C=C(\\C#N)n2nc3cccc(F)c3n2)cc1", "growth": "95.8%"}, {"smiles": "CCOC(=O)CCN(CC(C)C)C(=S)Nc1ccccc1", "growth": "102%"}, {"smiles": "COc1ccc(/C=C/c2nc(Nc3ccc(S(=O)(=O)NC(C)=O)cc3)c3ccccc3n2)cc1", "growth": "77.1%"}, {"smiles": "Cc1ccc(S(=O)(=O)NNC(=O)/C(=C\\c2ccc(Cl)cc2)c2nc3ccccc3s2)cc1", "growth": "94.9%"}, {"smiles": "CCNc1nc2ccc(Nc3ccnc4cc(Cl)ccc34)cc2[nH]1", "growth": "82.6%"}, {"smiles": "COc1cccc(-c2cc(C(=O)Nc3ccc(/C=C/c4ccc(OC5CCN(C)CC5)cc4)cc3)ccc2OC)c1", "growth": "96%"}, {"smiles": "O=C(Cn1c[n+](CC(=O)c2ccc([N+](=O)[O-])cc2)c2ccccc21)Nc1cccc2cccnc12", "growth": "95.8%"}, {"smiles": "O=C(Nc1ccc(NC(=O)c2cc(=O)[nH]c3ccccc23)cc1)Nc1cccc(Cl)c1", "growth": "92.9%"}, {"smiles": "C=C1C(=O)O[C@H]2[C@H]1CC/C(CNS(=O)(=O)c1cccc3ccccc13)=C\\CC[C@@]1(C)O[C@@H]21", "growth": "41.4%"}, {"smiles": "CCCCCCNC(=O)Oc1ccc(/C(=C(\\C)c2ccccc2)c2ccc(OCCCN(C)C)cc2)cc1", "growth": "92.9%"}, {"smiles": "C/C=C(\\C)C(=O)NC1=CC[C@@]2(C)C(=CCC3C2CC[C@@]2(C)C3CC[C@@H]2C(C)N(C)C)C1=O", "note": "(stereo not given in full)", "growth": "-34.7% (active)"}, {"smiles": "Cc1cnc(C(=O)Nc2nc3ccc(S(=O)(=O)Nc4ccc(C(C)(C)C)cc4)cc3[nH]2)cn1", "growth": "10.9%"}, {"smiles": "COc1cccc(-c2nc3occn3c2-c2ccnc(NCCNS(=O)(=O)c3ccc(C(F)(F)F)cc3)n2)c1", "growth": "82.5%"}, {"smiles": "O=[N+]([O-])c1ccc(NC(=S)N/N=C/c2cc3ccccc3n3nnnc23)cc1", "growth": "71%"}, {"smiles": "COc1cc2c(-c3cc4c(cc3CNCCc3ccc5c(c3)OCO5)OCO4)cccc2c(OC)c1O", "growth": "78.8%"}, {"smiles": "Fc1ccc2c(-c3cncn3CCc3ccccc3)c[nH]c2c1", "growth": "90.2%"}, {"smiles": "Cc1ccc(/C=C(/C#N)n2nnc3cccc(F)c32)cc1", "growth": "-55.2% (active)"}, {"smiles": "CCc1c2c(nc3ccc(OCc4ccc(B(O)O)cc4)cc13)-c1cc3c(c(=O)n1C2)COC(=O)[C@]3(O)CC", "growth": "-67.5% (active)"}, {"smiles": "C[C@H](c1nc2ccc(N)cc2[nH]1)[C@H]1CC[C@H]2[C@@H]3CCC4=CC(=O)CC[C@]4(C)[C@H]3CC[C@]12C", "growth": "81.3%"}, {"smiles": "CCN(CC)CCCC(C)Nc1cc(O)cc2cccnc12", "note": "(stereo not given)", "growth": "116%"}, {"smiles": "C=C(C)[C@@H]1CC[C@]2(C(=O)N3CCN(C)CC3)CC[C@]3(C)[C@H](CC[C@@H]4[C@@]5(C)CC[C@H](OCCC#N)C(C)(C)[C@@H]5CC[C@]43C)[C@@H]12", "growth": "94.8%"}, {"smiles": "COc1ccc2c(c1)C(=O)CC(c1ccccc1OC)O2", "note": "(stereo not given)", "growth": "98.7%"}, {"smiles": "C/C(=N\\NC(=O)CSc1nc2ccccc2c(=O)n1Cc1ccc(S(N)(=O)=O)cc1)c1ccc(F)cc1", "growth": "105%"}, {"smiles": "C=CCN1C(=O)/C(=C/C(=O)OC)S/C1=N\\NC(=O)c1cc2ccc1/C=C\\c1ccc(cc1)/C=C\\2", "growth": "92.5%"}, {"smiles": "CCOc1ccc(/C=N/Nc2cc(C)nc3ccc(Br)cc23)cc1", "growth": "84.9%"}, {"smiles": "O=S(=O)(NCCCNc1nccc(-c2c(-c3cccc(O)c3)nc3occn23)n1)c1ccc(Cl)cc1", "growth": "39.8%"}, {"smiles": "COc1ccc(OC)c(-c2cc(-c3ccc(Cl)cc3)c3c(N)c(C(=O)c4ccc(Cl)cc4)sc3n2)c1", "growth": "107%"}, {"smiles": "COc1cc2cc(Oc3cccc(NC(=O)Nc4cc(C(F)(F)F)cc(C(F)(F)F)c4)c3)c(C)nc2cc1OC", "growth": "-58.5% (active)"}, {"smiles": "COc1ccc(/C=C2\\COc3ccc(-c4ccccc4)cc3C2=O)c(OC)c1", "growth": "81.2%"}, {"smiles": "O=C1Nc2cc(-c3cccc(O)c3)ccc2/C1=C/c1ccc[nH]1", "growth": "6.19% (active)"}, {"smiles": "O=C(Cc1ccc(/C=C/C(=O)c2nccs2)cc1)Nc1ccccc1", "growth": "88.8%"}, {"smiles": "Cn1cc(-c2nc(-c3c[nH]c4c(Cl)nccc34)cs2)c2cc(F)ccc21", "growth": "94.5%"}, {"smiles": "COc1cc2nc(-c3ccc(Cl)cc3)cc(OCCCN3CCOCC3)c2cc1OC", "growth": "-52.6% (active)"}, {"smiles": "O=C(Nc1ccc(F)cc1)Nc1ccc(NC(=O)c2cc(Cl)nc3ccccc23)cc1", "growth": "70.1%"}]}]}
